Data published in PubChem BioAssay (EPA / NIEHS).
Inconclusive results are not listed. Some compounds were tested as several samples or in several runs, with calls that do not always agree. Calls of active or inactive are those of the source. Rule for the calls, unless noted: active = hit-call score of the fitted dose curve at least 0.9, where 1 is the maximum; inconclusive = response in the unintended direction; inactive = score below 0.9.

Assays:
[1] = target: human Peroxisome Proliferator-activated Receptor alpha (PPARa), PPARA (gene 5465) (UniProt Q07869); assay: ATG_PPARa_TRANS: Attagene TRANS-FACTORIAL HepG2 Assay for human Peroxisome Proliferator-activated Receptor alpha (PPARa) (AID 2283001);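 for AC50: potency for gain of reporter signal over DMSO so agonist or activator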
Procedure, shortened: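 Measures transcriptional activity of an exogenous chimeric PPARa-Gal4 protein in transiently transfected HepG2 cells after 24 h dosing. Reporter mRNA quantified via RT-PCR and capillary electrophoresis; DMSO served as negative control.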

[2] = read-out: Intercellular Adhesion Molecule 1 (ICAM1), ICAM1 (gene 3383); assay: BSK_3C_ICAM1: BioMAP Diversity Plus: 3C Assay for Intercellular Adhesion Molecule 1 (ICAM1) Biomarker Activity (AID 2283003; active = hit-call score of the fitted dose curve at least 0.9, where 1 is the maximum; inactive = score below 0.9); conditions: primary human endothelial cells (HUVEC); actives raise or lower the signal
Procedure, shortened: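 Primary human umbilical vein endothelial cells in the BioMAP 3C system were exposed to chemicals for 24 h, then ICAM-1 was quantified by ELISA. Activity was fitted bidirectionally against the DMSO negative control baseline.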

[3] = BSK_3C_Proliferation: Cell Proliferation Assessment in the BioMAP Diversity Plus: 3C Assay (AID 2283006; active = hit-call score of the fitted dose curve at least 0.9, where 1 is the maximum; inactive = score below 0.9;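 for AC50: potency may reflect either rise or fall in cell number versus DMSO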); conditions: primary human endothelial cells (HUVEC)
Procedure, shortened: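 Human umbilical vein endothelial cells were grown sub-confluent and exposed to chemical for 48 h, then fixed with 10% TCA and stained with 0.1% sulforhodamine B; absorbance at 560 nm gave relative cell number, fitted bidirectionally against DMSO baseline.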

[4] = target: Peroxisome proliferator-activated receptor gamma (Homo sapiens) (UniProt P37231); assay: ATG_PPARg_TRANS: Attagene TRANS-FACTORIAL HepG2 Assay for human Peroxisome Proliferator-activated Receptor-gamma (PPARg) (AID 2283007)
Procedure, shortened: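 HepG2 cells transiently transfected with multiplexed GAL4-UAS reporter units and exogenous chimeric NR-Gal4 proteins; reporter mRNA quantified after 24 h compound exposure by RT-PCR, fluorescent labelling, HpaI digestion and capillary electrophoresis; gain-of-signal fitted versus DMSO baseline.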

[5] = target: human RAR-related Orphan Receptor beta (RORb), RORB (gene 6096) (UniProt Q92753); assay: ATG_RORb_TRANS: Attagene TRANS-FACTORIAL HepG2 Assay for human RAR-related Orphan Receptor beta (RORb) (AID 2283010)
Procedure, shortened: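 HepG2 cells were transiently transfected with multiplexed GAL4-UAS reporter units expressing chimeric nuclear receptor–GAL4 proteins, then dosed for 24 h. Reporter mRNA was quantified by RT-PCR with fluorescent labelling and capillary electrophoresis; gain of signal was fitted relative to DMSO.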

[6] = target: human RAR-related Orphan Receptor gamma (RORg), RORC (gene 6097) (UniProt P51449); assay: ATG_RORg_TRANS: Attagene TRANS-FACTORIAL HepG2 Assay for human RAR-related Orphan Receptor gamma (RORg) (AID 2283011)
Procedure, shortened: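 Readout: reporter transcript induction (RT-PCR, fluorescent primer extension, capillary electrophoresis) after 24 h compound exposure of transiently transfected HepG2 cells carrying a RORg-Gal4 chimera and GAL4-UAS reporters; DMSO served as baseline, with increasing signal fitted.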

[7] = target: Retinoic acid receptor RXR-alpha (Homo sapiens) (UniProt P19793); assay: ATG_RXRa_TRANS: Attagene TRANS-FACTORIAL HepG2 Assay for human Retinoid X Receptor alpha (RXRa) (AID 2283012)
Procedure, shortened: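 HepG2 cells transiently transfected with multiplexed GAL4-UAS reporter units and chimeric NR-GAL4 fusions, dosed 24 h. Reporter mRNA measured by RT-PCR, FAM labelling, HpaI digestion and capillary electrophoresis; gain-of-signal fitted relative to DMSO baseline.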

[8] = target: human Retinoid X Receptor beta (RXRb), RXRB (gene 6257) (UniProt P28702); assay: ATG_RXRb_TRANS: Attagene TRANS-FACTORIAL HepG2 Assay for human Retinoid X Receptor beta (RXRb) (AID 2283013)
Procedure, shortened: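 HepG2 cells transiently transfected with multiplexed reporter units driven by GAL4-UAS and exogenous chimeric NR-Gal4 proteins; treated 24 h. Reporter mRNA measured by RT-PCR, 6-FAM labelling and capillary electrophoresis; gain-of-signal fitted versus DMSO baseline.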

[9] = read-out: E-selectin (Homo sapiens) (UniProt P16581); assay: BSK_3C_Eselectin: BioMAP Diversity Plus: 3C Assay for Eselectin Biomarker Activity (AID 2283015; active = hit-call score of the fitted dose curve at least 0.9, where 1 is the maximum; inactive = score below 0.9;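 note: cell surface E-selectin protein quantified by ELISA 24 h after dosing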); conditions: primary human endothelial cells (HUVEC); actives raise or lower the signal
Procedure, shortened: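 Primary human umbilical vein endothelial cells (3C system) were dosed with chemical and cell-surface E-selectin measured by ELISA 24 h later. Bidirectional curve fitting used DMSO as negative control and baseline.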

[10] = read-out: Interleukin-1 alpha (IL1a), IL1A (gene 3552); assay: BSK_BE3C_IL1a: BioMAP Diversity Plus: BE3C Assay for Interleukin-1 alpha (IL1a) Biomarker Activity (AID 2283016; active = hit-call score of the fitted dose curve at least 0.9, where 1 is the maximum; inactive = score below 0.9); conditions: primary human bronchial epithelial cells; actives raise or lower the signal
Procedure, shortened: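 Human primary bronchial epithelial cells (BE3C system) were dosed with compound and IL-1a measured by ELISA 24 h later. Activity was fitted bidirectionally against DMSO baseline; cytotoxicity was tracked in parallel cultures by SRB total-protein staining.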

[11] = read-out: Monocyte Chemoattractant Protein-1 (MCP1), CCL2 (gene 6347); assay: BSK_3C_MCP1: BioMAP Diversity Plus: 3C Assay for Monocyte Chemoattractant Protein-1 (MCP1) Biomarker Activity (AID 2283017; active = hit-call score of the fitted dose curve at least 0.9, where 1 is the maximum; inactive = score below 0.9); conditions: primary human endothelial cells (HUVEC); actives raise or lower the signal
Procedure, shortened: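 Primary human umbilical vein endothelial cells (3C system) were exposed to test chemical for 24 h, after which MCP-1 was quantified by ELISA. Activity was fitted bidirectionally against DMSO as negative control and baseline.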

[12] = read-out: Monocyte Chemoattractant Protein-1 (MCP1), CCL2 (gene 6347); assay: BSK_4H_MCP1: BioMAP Diversity Plus: 4H Assay for Monocyte Chemoattractant Protein-1 (MCP1) Biomarker Activity (AID 2283018; active = hit-call score of the fitted dose curve at least 0.9, where 1 is the maximum; inactive = score below 0.9); conditions: primary human endothelial cells (HUVEC); actives raise or lower the signal
Procedure, shortened: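 Human umbilical vein endothelial cells (4H system) dosed with chemical; MCP-1 measured by ELISA 24 h after dosing. Bidirectional curve fitting against DMSO negative control as baseline; parallel SRB total-protein staining tracks overt cytotoxicity.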

[13] = read-out: Human Leukocyte Antigen - DR isotype (HLADR), HLA-DRA (gene 3122); assay: BSK_3C_HLADR: BioMAP Diversity Plus: 3C Assay for Human Leukocyte Antigen - DR isotype (HLADR) Biomarker Activity (AID 2283019; active = hit-call score of the fitted dose curve at least 0.9, where 1 is the maximum; inactive = score below 0.9); conditions: primary human endothelial cells (HUVEC); actives raise or lower the signal
Procedure, shortened: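 Primary human umbilical vein endothelial cells (3C system) were dosed with compound and cell-surface HLA-DR was quantified by ELISA at 24 h. Activity was fitted bidirectionally against DMSO as negative control and baseline.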

[14] = read-out: Interleukin-8 (IL8), CXCL8 (gene 3576); assay: BSK_3C_IL8: BioMAP Diversity Plus: 3C Assay for Interleukin-8 (IL8) Biomarker Activity (AID 2283020; active = hit-call score of the fitted dose curve at least 0.9, where 1 is the maximum; inactive = score below 0.9); conditions: primary human endothelial cells (HUVEC); actives raise or lower the signal
Procedure, shortened: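 Primary human umbilical vein endothelial cells (3C system) were exposed to test chemical for 24 h, then IL-8 was quantified by ELISA. Responses were fitted bidirectionally against DMSO vehicle as baseline.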

[15] = read-out: Monokine induced gamma interferon (MIG), CXCL9 (gene 4283); assay: BSK_3C_MIG: BioMAP Diversity Plus: 3C Assay for Monokine induced gamma interferon (MIG) Biomarker Activity (AID 2283021; active = hit-call score of the fitted dose curve at least 0.9, where 1 is the maximum; inactive = score below 0.9); conditions: primary human endothelial cells (HUVEC); actives raise or lower the signal
Procedure, shortened: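 Primary human umbilical vein endothelial cells in the 3C system were exposed to chemical for 24 h, after which MIG was quantified by ELISA. Activity was fitted bidirectionally against DMSO as negative control and baseline.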

[16] = target: Nuclear receptor subfamily 1 group I member 2 (Homo sapiens) (UniProt O75469); assay: ATG_PXR_TRANS: Attagene TRANS-FACTORIAL HepG2 Assay for human Pregnane X Receptor (PXR) (AID 2283008)
Procedure, shortened: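 HepG2 cells transiently transfected with multiple reporter units, here a PXR-GAL4 chimera driving a GAL4-UAS reporter; 24 h compound exposure. Reporter mRNA measured by RT-PCR, FAM labelling and capillary electrophoresis; gain of signal fitted against DMSO baseline.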

[17] = target: human Thyroid Receptor alpha (THRa1), THRA (gene 7067) (UniProt P10827); assay: ATG_THRa1_TRANS: Attagene TRANS-FACTORIAL HepG2 Assay for human Thyroid Receptor alpha (THRa1) (AID 2283014)
Procedure, shortened: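 HepG2 cells transiently transfected with multiplexed GAL4-UAS reporter units for exogenous chimeric THRa1-Gal4; reporter mRNA measured 24 h after dosing by RT-PCR, 6-FAM labelling, HpaI digestion and capillary electrophoresis. Gain-of-signal fitted versus DMSO baseline.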

[18] = target: human Peroxisome Proliferator-activated Receptor delta (PPARd), PPARD (gene 5467) (UniProt Q03181); assay: ATG_PPARd_TRANS: Attagene TRANS-FACTORIAL HepG2 Assay for human Peroxisome Proliferator-activated Receptor delta (PPARd) (AID 2283002)
Procedure, shortened: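 HepG2 cells transiently transfected with GAL4-UAS multiplexed reporter units driven by exogenous chimeric NR-GAL4 proteins; 24 h compound exposure. Reporter mRNA measured by RT-PCR, 6-FAM primer extension, HpaI digestion and capillary electrophoresis; gain of signal fitted relative to DMSO.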

[19] = target: human Retinoic Acid Receptor beta (RARb), RARB (gene 5915) (UniProt P10826); assay: ATG_RARb_TRANS: Attagene TRANS-FACTORIAL HepG2 Assay for human Retinoic Acid Receptor beta (AID 2283004)
Procedure, shortened: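 HepG2 cells transiently transfected with multiplexed GAL4-UAS reporter units expressing chimeric NR–Gal4 fusions; 24 h compound exposure. Reporter mRNA quantified by RT-PCR, 6-FAM labelling, HpaI digestion and capillary electrophoresis; gain-of-signal fitted against DMSO baseline.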

[20] = target: Retinoic acid receptor alpha (Homo sapiens) (UniProt P10276); assay: ATG_RARa_TRANS: Attagene TRANS-FACTORIAL HepG2 Assay for human Retinoic Acid Receptor alpha (RARa) (AID 2283005)
Procedure, shortened: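 HepG2 transiently transfected with multiplex GAL4-UAS reporter units including a human RARa–GAL4 chimera; 24 h compound exposure. Reporter mRNA quantified by RT-PCR, 6-FAM labeling and capillary electrophoresis; gain of signal versus DMSO.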

Measured: AC50

human RAR-related Orphan Receptor gamma (RORg), RORC (gene 6097), sequence (P51449 whole entry, looked up, the tested form may be a part): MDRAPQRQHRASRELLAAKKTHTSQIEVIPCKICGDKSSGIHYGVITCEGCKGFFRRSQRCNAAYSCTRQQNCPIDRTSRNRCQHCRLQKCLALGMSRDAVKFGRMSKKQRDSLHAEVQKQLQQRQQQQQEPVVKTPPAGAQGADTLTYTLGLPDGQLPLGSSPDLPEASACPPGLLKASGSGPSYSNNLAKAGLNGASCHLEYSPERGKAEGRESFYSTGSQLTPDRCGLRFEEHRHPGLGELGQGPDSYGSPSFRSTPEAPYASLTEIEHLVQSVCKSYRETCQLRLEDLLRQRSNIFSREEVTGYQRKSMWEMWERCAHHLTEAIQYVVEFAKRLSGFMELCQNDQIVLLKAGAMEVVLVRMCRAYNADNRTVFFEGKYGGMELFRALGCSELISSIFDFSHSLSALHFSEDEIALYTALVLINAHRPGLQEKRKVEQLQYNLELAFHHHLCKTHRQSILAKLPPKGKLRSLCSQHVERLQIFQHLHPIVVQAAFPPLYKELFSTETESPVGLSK
human Peroxisome Proliferator-activated Receptor alpha (PPARa), PPARA (gene 5465), sequence (Q07869 whole entry, looked up, the tested form may be a part): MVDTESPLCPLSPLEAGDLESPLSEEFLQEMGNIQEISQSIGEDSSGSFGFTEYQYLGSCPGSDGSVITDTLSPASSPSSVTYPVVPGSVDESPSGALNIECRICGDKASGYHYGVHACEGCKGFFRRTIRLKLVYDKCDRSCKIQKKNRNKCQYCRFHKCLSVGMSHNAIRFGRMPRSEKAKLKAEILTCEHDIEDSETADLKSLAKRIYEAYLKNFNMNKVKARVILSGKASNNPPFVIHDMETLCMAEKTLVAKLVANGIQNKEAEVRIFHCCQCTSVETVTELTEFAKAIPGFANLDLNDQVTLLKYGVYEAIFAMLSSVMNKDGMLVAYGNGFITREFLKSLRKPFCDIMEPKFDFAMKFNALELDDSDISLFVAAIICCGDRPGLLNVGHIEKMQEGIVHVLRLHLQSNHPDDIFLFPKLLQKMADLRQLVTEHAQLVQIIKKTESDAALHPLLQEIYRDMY
human Peroxisome Proliferator-activated Receptor delta (PPARd), PPARD (gene 5467), sequence (Q03181 whole entry, looked up, the tested form may be a part): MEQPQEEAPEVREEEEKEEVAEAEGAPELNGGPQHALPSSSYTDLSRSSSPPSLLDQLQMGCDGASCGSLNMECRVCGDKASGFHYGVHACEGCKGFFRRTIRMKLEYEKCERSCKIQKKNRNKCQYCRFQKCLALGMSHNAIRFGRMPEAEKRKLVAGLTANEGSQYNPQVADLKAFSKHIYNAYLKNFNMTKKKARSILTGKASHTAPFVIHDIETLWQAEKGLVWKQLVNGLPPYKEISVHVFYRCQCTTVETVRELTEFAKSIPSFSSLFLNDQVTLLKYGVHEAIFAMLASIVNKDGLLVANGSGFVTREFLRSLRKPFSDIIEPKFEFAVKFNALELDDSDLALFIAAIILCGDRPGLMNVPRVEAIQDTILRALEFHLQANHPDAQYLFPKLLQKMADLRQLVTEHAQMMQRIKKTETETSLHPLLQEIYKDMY
Retinoic acid receptor RXR-alpha (Homo sapiens), sequence (P19793 whole entry, looked up, the tested form may be a part): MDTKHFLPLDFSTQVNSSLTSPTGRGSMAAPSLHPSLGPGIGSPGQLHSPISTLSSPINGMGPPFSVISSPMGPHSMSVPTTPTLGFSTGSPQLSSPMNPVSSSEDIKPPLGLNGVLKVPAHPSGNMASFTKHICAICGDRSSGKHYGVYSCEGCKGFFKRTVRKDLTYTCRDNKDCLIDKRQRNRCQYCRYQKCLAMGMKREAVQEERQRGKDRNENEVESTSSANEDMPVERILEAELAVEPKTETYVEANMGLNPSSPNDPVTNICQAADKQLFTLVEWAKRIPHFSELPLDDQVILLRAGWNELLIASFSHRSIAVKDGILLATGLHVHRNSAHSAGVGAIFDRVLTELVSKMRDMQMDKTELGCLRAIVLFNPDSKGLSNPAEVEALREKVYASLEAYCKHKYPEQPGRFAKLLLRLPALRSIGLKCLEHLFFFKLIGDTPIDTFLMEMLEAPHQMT
human Thyroid Receptor alpha (THRa1), THRA (gene 7067), sequence (P10827 whole entry, looked up, the tested form may be a part): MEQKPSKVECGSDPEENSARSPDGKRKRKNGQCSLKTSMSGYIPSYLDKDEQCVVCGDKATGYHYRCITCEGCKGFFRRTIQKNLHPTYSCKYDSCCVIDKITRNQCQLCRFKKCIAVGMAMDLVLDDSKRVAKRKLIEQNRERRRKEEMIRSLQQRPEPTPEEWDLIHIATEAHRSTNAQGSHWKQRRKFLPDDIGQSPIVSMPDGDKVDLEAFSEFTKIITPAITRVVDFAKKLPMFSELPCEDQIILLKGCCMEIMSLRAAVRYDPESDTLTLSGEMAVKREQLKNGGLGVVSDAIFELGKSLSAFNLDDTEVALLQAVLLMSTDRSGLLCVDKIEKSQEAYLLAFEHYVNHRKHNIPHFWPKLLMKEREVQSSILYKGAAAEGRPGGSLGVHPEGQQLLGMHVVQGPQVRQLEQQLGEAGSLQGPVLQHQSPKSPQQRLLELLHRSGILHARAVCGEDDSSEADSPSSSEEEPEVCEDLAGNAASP
human Retinoid X Receptor beta (RXRb), RXRB (gene 6257), sequence (P28702 whole entry, looked up, the tested form may be a part): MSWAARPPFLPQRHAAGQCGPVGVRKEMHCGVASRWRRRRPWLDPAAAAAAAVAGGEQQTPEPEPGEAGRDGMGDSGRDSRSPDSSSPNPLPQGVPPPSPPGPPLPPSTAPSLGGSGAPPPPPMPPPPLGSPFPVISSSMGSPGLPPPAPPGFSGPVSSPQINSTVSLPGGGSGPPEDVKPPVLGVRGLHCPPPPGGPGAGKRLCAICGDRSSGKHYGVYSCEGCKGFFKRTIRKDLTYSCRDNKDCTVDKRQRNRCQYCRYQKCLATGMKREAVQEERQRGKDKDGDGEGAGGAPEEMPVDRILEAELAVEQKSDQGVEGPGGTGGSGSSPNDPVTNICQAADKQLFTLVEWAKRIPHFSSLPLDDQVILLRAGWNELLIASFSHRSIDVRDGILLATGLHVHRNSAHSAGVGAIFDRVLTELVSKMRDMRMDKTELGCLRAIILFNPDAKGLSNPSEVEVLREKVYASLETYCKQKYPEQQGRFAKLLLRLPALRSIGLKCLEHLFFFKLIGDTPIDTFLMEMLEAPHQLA
Peroxisome proliferator-activated receptor gamma (Homo sapiens), sequence (P37231 whole entry, looked up, the tested form may be a part): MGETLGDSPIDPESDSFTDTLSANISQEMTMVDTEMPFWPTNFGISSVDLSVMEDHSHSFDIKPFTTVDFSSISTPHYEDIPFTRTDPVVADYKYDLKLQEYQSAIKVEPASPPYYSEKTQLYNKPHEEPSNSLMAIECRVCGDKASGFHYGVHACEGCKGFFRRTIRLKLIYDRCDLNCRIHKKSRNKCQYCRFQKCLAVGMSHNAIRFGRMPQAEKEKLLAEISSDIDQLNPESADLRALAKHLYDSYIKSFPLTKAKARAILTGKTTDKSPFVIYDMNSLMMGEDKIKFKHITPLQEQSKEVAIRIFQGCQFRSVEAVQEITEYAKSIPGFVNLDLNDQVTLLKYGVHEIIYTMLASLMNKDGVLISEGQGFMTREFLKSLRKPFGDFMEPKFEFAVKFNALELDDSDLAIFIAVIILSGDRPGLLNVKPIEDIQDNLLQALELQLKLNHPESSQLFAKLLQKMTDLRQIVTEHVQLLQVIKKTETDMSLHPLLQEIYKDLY
human RAR-related Orphan Receptor beta (RORb), RORB (gene 6096), sequence (Q92753 whole entry, looked up, the tested form may be a part): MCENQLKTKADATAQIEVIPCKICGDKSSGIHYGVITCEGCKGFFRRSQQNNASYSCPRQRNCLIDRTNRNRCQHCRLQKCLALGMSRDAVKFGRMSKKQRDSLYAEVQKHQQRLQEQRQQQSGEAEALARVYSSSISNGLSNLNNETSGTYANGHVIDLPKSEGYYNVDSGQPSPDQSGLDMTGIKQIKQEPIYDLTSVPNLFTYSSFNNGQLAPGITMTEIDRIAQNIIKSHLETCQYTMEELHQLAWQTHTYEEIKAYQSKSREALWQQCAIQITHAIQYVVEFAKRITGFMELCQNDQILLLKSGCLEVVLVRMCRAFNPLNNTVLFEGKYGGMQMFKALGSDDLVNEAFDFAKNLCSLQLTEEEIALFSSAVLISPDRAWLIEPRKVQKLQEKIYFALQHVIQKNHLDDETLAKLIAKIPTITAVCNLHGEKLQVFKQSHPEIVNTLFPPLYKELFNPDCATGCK
Nuclear receptor subfamily 1 group I member 2 (Homo sapiens), sequence (O75469 whole entry, looked up, the tested form may be a part): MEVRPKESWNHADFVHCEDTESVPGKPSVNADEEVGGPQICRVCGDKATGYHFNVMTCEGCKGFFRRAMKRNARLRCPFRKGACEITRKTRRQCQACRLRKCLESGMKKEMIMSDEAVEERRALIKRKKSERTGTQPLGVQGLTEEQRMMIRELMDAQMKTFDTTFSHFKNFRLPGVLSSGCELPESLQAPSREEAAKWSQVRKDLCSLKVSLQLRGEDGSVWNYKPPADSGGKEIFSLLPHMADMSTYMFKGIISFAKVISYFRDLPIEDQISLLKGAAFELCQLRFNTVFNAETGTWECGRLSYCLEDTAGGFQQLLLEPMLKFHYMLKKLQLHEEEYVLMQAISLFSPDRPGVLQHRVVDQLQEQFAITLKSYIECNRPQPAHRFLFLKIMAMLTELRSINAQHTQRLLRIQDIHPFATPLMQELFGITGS
E-selectin (Homo sapiens), sequence (P16581 whole entry, looked up): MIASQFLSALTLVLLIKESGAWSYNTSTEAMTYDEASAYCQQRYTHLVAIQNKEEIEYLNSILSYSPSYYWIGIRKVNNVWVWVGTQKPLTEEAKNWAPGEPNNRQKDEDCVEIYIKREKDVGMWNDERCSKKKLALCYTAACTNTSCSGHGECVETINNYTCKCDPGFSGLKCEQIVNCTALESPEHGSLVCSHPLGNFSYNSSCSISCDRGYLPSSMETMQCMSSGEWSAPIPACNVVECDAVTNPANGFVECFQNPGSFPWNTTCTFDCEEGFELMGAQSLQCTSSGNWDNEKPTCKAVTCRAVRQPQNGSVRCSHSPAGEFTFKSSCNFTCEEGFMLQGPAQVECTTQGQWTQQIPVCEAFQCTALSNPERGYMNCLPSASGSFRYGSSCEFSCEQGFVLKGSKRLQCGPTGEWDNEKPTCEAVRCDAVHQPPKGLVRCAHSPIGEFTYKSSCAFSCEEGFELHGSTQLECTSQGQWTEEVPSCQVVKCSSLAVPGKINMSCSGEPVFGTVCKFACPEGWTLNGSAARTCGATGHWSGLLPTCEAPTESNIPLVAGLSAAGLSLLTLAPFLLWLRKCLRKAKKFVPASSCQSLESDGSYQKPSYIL

OC1OC[C@@H](O)[C@H](O)[C@H]1O (stereo not given in full)
inactive: [1] | [2] | [3] | [4] | [5] | [6] | [7] | [8] | [9] | [10] | [11] | [12] | [13] | [14] | [15]
active: [14] 5.39 µM

C=CCOC(=O)CCC1CCCCC1
active: [3] 31.6 µM
inactive: [1] | [2] | [3] | [4] | [16] | [17] | [10] | [11] | [12] | [13] | [14] | [15]

CCCCOCCOCCOCCOCCO
inactive: [1] | [18] | [5] | [6] | [17]

O=C(O)c1cn(C2CC2)c2cc(N3CCNCC3)c(F)cc2c1=O
not listed: [5] | [6] | [9] | [17] | [18] | [19] | [20]
inactive: all other assays above

C=C[Si](OCC)(OCC)OCC
active: [16] 2.2 µM
not listed: [4] | [5] | [9] | [17] | [18] | [19] | [20]
inactive: all other assays above

CC1(C)[C@@H]2CC[C@@]1(C)[C@H](O)C2
inactive: [1] | [18] | [16] | [6] | [17]

CCCCCCCCC=O
inactive: [2] | [3] | [5] | [7] | [10] | [11] | [12] | [13] | [14] | [15]
active: [1] 100 µM

Clc1sc(Cl)c(Cl)c1Cl
inactive: [1] | [18] | [16] | [8]

CCC(O)CO (stereo not given)
inactive: [1] | [18] | [16] | [8] | [17]

C=C[C@@H](C)CCC=C(C)C
inactive: [1] | [18] | [16] | [5] | [6] | [17]

O=C(O)CCCCCCCC(=O)O
inactive: [1] | [19] | [20] | [4] | [7]

Sc1nc(S)nc(S)n1
inactive: [1] | [18] | [16] | [5] | [6] | [8]

C=COCCOCCOCCOC=C
inactive: [1] | [18] | [16] | [7] | [17]

CC(C)c1ccc(C(C)C)cc1
active: [2] 35.8 µM | [3] 33.8 µM | [8] 66.5 µM | [10] 29.1 µM | [11] 36.8 µM | [12] 29.9 µM | [13] 34.6 µM
inactive: [1] | [16] | [5] | [17] | [14] | [15]
